This is a sample that favours compounds with a hit; in the whole collection about 19% have one here.
Marburg entry inh – inhibitors of Marburg virus binding or cell entry; Potency, µM (top dose mostly 37.8 µM), for the others: at the highest dose activity change, negative = inhibition, hits mostly inhibitors; hit rate 1.8% among 300,000; Marburg virus pseudotyped entry inhibition, cell reporter; AID 540276; calls by dose curve; tested in HEK293 cells; further: potency means the concentration at half of the fitted maximal effect; on the % scale 0 is the no-effect control and ±100 the full control effect
Shiga inhibitor – Shiga toxin inhibition | hit rate 9.2% among 290,000 | AID 2315 | inhibition, % at 38.7 µM | Vero cells, Shiga toxin protein synthesis inhibition reporter; in the data active means inhibition mostly above about 28%, no sharp cut-off; inactive means mostly below about 43%; further: 0% is about no effect
Pf growth 96h – inhibits malaria parasite growth, 96 h. AID 504834. P. falciparum luciferase reporter growth, 96 h. Potency, µM (series often up to 28.7 µM), without a hit: top-dose activity change, negative = inhibition, usual class: inhibitors. hit rate 6.9% among 320,000; further: potency means the concentration at half of the fitted maximal effect; on the % scale 0 is the no-effect control and ±100 the full control effect
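Erythrocytes infected with luciferase-expressing P. falciparum were dispensed at 2% hematocrit and 0.05% parasitemia (final), then incubated with compounds 96 hours at 37 C in 5% CO2. Luminescence after detection reagent addition reported growth.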
CHX counter – counter-screen for Shiga toxin inhibitors: cycloheximide protein synthesis inhibition; cell reporter, cycloheximide protein synthesis inhibition counterscreen; max response, %; hit rate 12% among 300,000; AID 2314; in the data active means max response mostly above about 13%, no sharp cut-off; inactive means mostly below about 14%; further: read at 38.3 µM for the half of the compounds with a filed dose; 0% is about no effect
Pf growth 48h – P. falciparum growth inhibition at 48 hours (one generation); hit rate 5.9% among 310,000; P. falciparum luciferase growth in erythrocytes, 48 h; Potency, µM (series often up to 28.7 µM), inactives show at the highest dose activity change, negative = inhibition, most hits filed as inhibitors; further: potency means the concentration at half of the fitted maximal effect; on the % scale 0 is the no-effect control and ±100 the full control effect
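Firefly luciferase activity from engineered P. falciparum reports growth; inhibitors lower the luminescent signal. Cultures contained 2% hematocrit erythrocytes at 0.1% final parasitemia.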
Lassa entry inh – inhibitors of Lassa virus binding or cell entry; hit rate 1.2% among 300,000; Potency, µM (series often up to 37.9 µM), for inactives: top-dose activity change, negative = inhibition, hits mostly inhibitors; Lassa virus pseudotype entry inhibition, cell reporter; AID 540256; calls by dose curve; tested in HEK293 cells; further: potency means the concentration at half of the fitted maximal effect; on the % scale 0 is the no-effect control and ±100 the full control effect; nearly all actives have a fitted effect of over 50% in size
Active calls of the source: *; i = inactive; ? = inconclusive; . = not tested or not shown; [ ] = remark or other dose. Unless noted, the call rests on the fitted dose curve; in most records, active means well fitted inhibition curve with a large enough effect; inconclusive means small, poorly fitted or top-dose-only effect, or another doubt; inactive means no such curve, though single readings can be large or run the other way.

SMILES	Marburg entry inh	Shiga inhibitor	Pf growth 96h	CHX counter	Pf growth 48h	Lassa entry inh
COc1ccc(NC(=O)CN(C)C(=O)c2cccc(S(=O)(=O)Nc3ccccc3Cl)c2)cc1	7.7%	.	?	.	-23.8%	-2.2%
COC(=O)c1ccc(-c2nc3cc(Cl)c(N)cc3s2)cc1	0.501µM*	106.3*	343.3%	48.1*	218.5%	?
COc1ccccc1C(C)N(C)Cc1nc(COc2ccccc2)no1 (stereo not drawn)	-15.3%[46.1 µM]	22.9	0.4%	7.5	4.4%	?
O=C(NCCO)c1scc2c1OCCO2	18.7%	-16.1	?	-0.6	-4.1%	-5.7%
COc1cc(C)nc(N2CCC(C(=O)NC3CCCCC3)CC2)n1	-5.0%	-24.8	18.4%	-2.3	.	2.3%
CN(C)CCNC(=O)c1c(O)c2c([nH]c1=O)CCCC2	8.8%	-9.3	19.6%[5.75 µM]	-1.1	3.6%	-13.1%
Cc1cccc(Oc2coc3cc(OC(=O)c4cccs4)ccc3c2=O)c1	21.3%	50.4*	193.0%	28.9*	34.9%	1.3%
Cc1csc2nc(CSc3nncn3-c3ccccc3)c(Br)n12	19.9%	-5.7	.	-1.9	-1.3%	5.9%
Cc1nnc(SCC(=O)N2CCCCC2)s1	3.5%	33.8*	.	17.6*	27.0%	29.8%
c1ccc(-c2nc(-c3ccncc3)no2)cc1	5.7%	148.1*	9.5%	69.6*	42.6%	0.0%
CNc1cc(CSc2ccc(Cl)cc2)nc(C)n1	-6.9%[46.1 µM]	99.0*	180.0%	46.6*	173.3%	-16.8%
O=C(Nc1ccc(F)cc1F)c1cc(-c2ccco2)on1	18.1%	93.3*	1.8%	30.7*	253.2%	5.4%
O=C(NCCc1ccc(Cl)cc1)C1CCC(=O)N1Cc1ccccc1Cl (stereo not drawn)	-9.5%	-12.1	59.6%	-2.6	1.8%	10.7%
Cc1cccc(C(=O)n2c(=S)nc3cc(C)ccn32)c1	?	125.5*	349.9%	46.0*	45.6%	?
CC1=C(C(=O)Nc2ccccc2)C2(CCCCC2)C(C#N)=C(SCC(N)=O)N1	0.2%	-18.2	-33.3%	-7.1	.	-6.7%
COc1ccc(N2CCN(CCCNS(=O)(=O)c3c(C)noc3/C=C/N(C)C)CC2)cc1	-8.5%	14.5	?	-0.6	2.94µM*	.
CC(C)[C@H](NC(=O)c1ccccc1F)C(=O)Nc1ccc2c(c1)OCO2	.	.	-3.1%	.	?	.
CCOC(=O)N/N=C\c1ccc(OC(=O)c2ccc3c(c2)OCO3)cc1	16.1%[46.1 µM]	34.8	2.1%	41.8*	-6.2%	0.7%[46.1 µM]
Cc1ccc(N=CC=C2OC(C)(C)C(C)(C)O2)cc1	?	66.1*	?	20.1*	?	?
Cn1cc(Br)c(C(=O)NC2CCCCCC2)n1	.	55.5	?	17.2*	26.8%	.
Cc1ccc(-c2nnn(CC(=O)N(CC(=O)NCC3CCCO3)c3ccccc3)n2)o1 (stereo not drawn)	?	31.7	-24.3%	7.7	-7.0%	-2.1%
CCOC(=O)NN1C(=O)c2ccccc2NC1c1ccc(N(C)C)cc1 (stereo not drawn)	16.1%	-10.0	?	18.9	-5.4%	?
O=C(c1ccc(Cl)c([N+](=O)[O-])c1)N1CCN(C(=O)c2ccco2)CC1	.	-21.2	0.1%	7.5	12.1%	.
O=C1C=C(Nc2ccccc2O)c2ccccc2C1=O	?	84.5*	9.28µM*	16.8*	10.4µM*	?
CCN(CC)S(=O)(=O)c1cc(NC(=O)Cn2ncc(Cl)c(Cl)c2=O)ccc1C	.	-12.0	-24.6%	32.0*	?	.
O=Nc1ccc2oc(=O)ccc2c1	12.6µM*	.	.	.	.	?
O=C(Cn1ncc2c3ccccc3n(Cc3cccc(Cl)c3)c2c1=O)NCc1cccs1	4.9%[46.1 µM]	.	.	.	.	-9.5%[46.1 µM]
CCOC(=O)CN1CCC(c2cc(-c3ccc(Cl)cc3)n[nH]2)CC1	.	31.6	?	23.3	-2.9%	.
COc1ccccc1CNC(=O)c1cc2sccc2n1C	-7.8%	27.5	.	11.4	6.9%	-2.8%
